Where “and” joins values, the source holds several entries; their conditions need not be identical. Equal entries are not always repeated. More than one record can exist for a structure, and the calls need not agree. Calls of active or inactive are those of the source. The calls were made as follows: active = hit-call score of the fitted dose curve at least 0.9, where 1 is the maximum; inactive = score below 0.9.
What was measured:
[1] = ATG_M_61_CIS: Attagene CIS-FACTORIAL HepG2 Assay for M61 Transcription Factor (Internal Marker) (AID 2282937); conditions: HepG2 Attagene CIS-FACTORIAL M61 internal marker reporter; actives raise or lower the signal
Method in brief: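 Background-control endpoint: HepG2 cells with cis-regulated reporter constructs, 24 h exposure, reporter mRNA detected via fluorescent primer extension and capillary electrophoresis; values from bidirectional fitting with DMSO baseline.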

[2] = ATG_EGR_CIS: Attagene CIS-FACTORIAL HepG2 Assay for human Early Growth Response 1 (EGR1) (AID 2282938); conditions: HepG2 Attagene CIS-FACTORIAL EGR reporter mRNA; actives raise or lower the signal
Method in brief: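 Endpoint derived by bidirectional fitting versus DMSO vehicle. Method: cis-promoter reporter units transfected into HepG2, 24 h dosing, RNA isolation, RT-PCR with 6-FAM primer extension and HpaI digestion, then capillary electrophoresis fluorescence detection.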

[3] = ATG_M_19_CIS: Attagene CIS-FACTORIAL HepG2 Assay for M19 Transcription Factor (Internal Marker) (AID 2282939); conditions: HepG2 Attagene CIS-FACTORIAL M19 internal marker reporter; actives raise or lower the signal
Method in brief: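 Internal marker readout, fitted in both directions against DMSO, from HepG2 cells carrying transfected cis-element reporter constructs; RT-PCR and capillary electrophoresis of reporter mRNA after 24 h exposure.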

[4] = ATG_ERE_CIS: Attagene CIS-FACTORIAL HepG2 Assay for Estrogen Response Element (ERE) (AID 2282940); conditions: HepG2 ERE cis-reporter, Attagene RNA transcript; actives raise or lower the signal
Method in brief: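 After 24 h compound treatment, RNA from transfected HepG2 cells was reverse-transcribed, reporter cDNA PCR-amplified, FAM-labelled, HpaI-cut and resolved by capillary electrophoresis. ERE-driven cis reporter transcripts reflect endogenous factors; gain or loss scored against DMSO.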

[5] = ATG_Ets_CIS: Attagene CIS-FACTORIAL HepG2 Assay for human Erythroblast Transformation Specific (ETS) (AID 2282941); conditions: HepG2 ETS cis-reporter transcription; AC50: actives raise or lower the signal unless noted; outcome: actives raise or lower the signal unless noted
Method in brief: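 Endogenous transcription factor activity read as reporter mRNA via RT-PCR and capillary electrophoresis, with gain or loss fitted bidirectionally against DMSO. Human HepG2 liver cells, transiently transfected CIS reporter constructs, 24 h exposure.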

[6] = molecular target: Hepatocyte nuclear factor 3-beta (Homo sapiens) (UniProt Q9Y261); assay: ATG_FoxA2_CIS: Attagene CIS-FACTORIAL HepG2 Assay for human Forkhead box A2 (FOXA2) (AID 2282942); conditions: HepG2 cis-reporter transcription factor activity, 24 h; actives raise or lower the signal
Hepatocyte nuclear factor 3-beta (Homo sapiens), sequence (Q9Y261 whole entry, looked up): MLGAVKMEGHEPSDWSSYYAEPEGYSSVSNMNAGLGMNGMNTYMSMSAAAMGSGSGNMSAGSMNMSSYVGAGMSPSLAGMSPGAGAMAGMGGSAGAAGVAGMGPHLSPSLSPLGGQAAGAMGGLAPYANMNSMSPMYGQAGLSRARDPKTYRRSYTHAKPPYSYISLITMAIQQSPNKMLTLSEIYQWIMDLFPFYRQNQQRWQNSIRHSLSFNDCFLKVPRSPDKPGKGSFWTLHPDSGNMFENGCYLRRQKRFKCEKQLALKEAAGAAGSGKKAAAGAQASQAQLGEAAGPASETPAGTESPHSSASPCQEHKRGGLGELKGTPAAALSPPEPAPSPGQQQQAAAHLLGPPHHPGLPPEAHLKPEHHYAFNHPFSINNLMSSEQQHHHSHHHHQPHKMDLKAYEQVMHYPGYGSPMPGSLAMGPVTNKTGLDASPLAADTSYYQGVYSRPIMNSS
Method in brief: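 Measured: reporter mRNA induction or loss in HepG2 transiently carrying multiple cis-regulated reporter units, 24 h after dosing. Quantified by RT-PCR plus capillary electrophoresis, normalised to DMSO.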

[7] = ATG_FoxO_CIS: Attagene CIS-FACTORIAL HepG2 Assay for human Forkhead box O (FoxO) (AID 2282943); conditions: HepG2 Attagene cis-reporter, FoxO element, mRNA; actives raise or lower the signal
Method in brief: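 HepG2 cells transiently transfected with cis-promoter-driven multiple reporter transcription units; 24 h after chemical dosing, reporter mRNA quantified by RT-PCR, fluorescent primer extension, HpaI digestion and capillary electrophoresis. Bidirectional fitting versus DMSO baseline.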

[8] = ATG_GATA_CIS: Attagene CIS-FACTORIAL HepG2 Assay for human GATA Binding Protein (AID 2282944); conditions: HepG2 GATA cis-element reporter, Attagene multiplex mRNA; actives raise or lower the signal
Method in brief: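 Reporter transcripts from a GATA cis-regulated unit, among multiplexed reporters in transfected HepG2 cells, were measured by RT-PCR with capillary electrophoresis after 24 h dosing. Induction or loss scored relative to DMSO.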

[9] = ATG_GLI_CIS: Attagene CIS-FACTORIAL HepG2 Assay for human Zinc Finger Protein GLI1 (AID 2282945); conditions: HepG2, Attagene cis-factorial reporter mRNA, GLI element; actives raise or lower the signal
Method in brief: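 HepG2 cells transiently transfected with cis-promoter multiplexed reporter units report endogenous transcription factor activity. After 24 h chemical exposure, reporter mRNA was quantified by RT-PCR, 6-FAM labelling, HpaI digestion and capillary electrophoresis, with bidirectional fitting against DMSO.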

[10] = molecular target: Bile acid receptor (Homo sapiens) (UniProt Q96RI1); assay: ATG_IR1_CIS: Attagene CIS-FACTORIAL HepG2 Assay for human Nuclear Receptor Subfamily 1 Group H Member 4 (NR1H4), IR1 submotif (AID 2282946); conditions: IR1 reporter transcription, actives raise or lower the signal
Bile acid receptor (Homo sapiens), sequence (Q96RI1 whole entry, looked up): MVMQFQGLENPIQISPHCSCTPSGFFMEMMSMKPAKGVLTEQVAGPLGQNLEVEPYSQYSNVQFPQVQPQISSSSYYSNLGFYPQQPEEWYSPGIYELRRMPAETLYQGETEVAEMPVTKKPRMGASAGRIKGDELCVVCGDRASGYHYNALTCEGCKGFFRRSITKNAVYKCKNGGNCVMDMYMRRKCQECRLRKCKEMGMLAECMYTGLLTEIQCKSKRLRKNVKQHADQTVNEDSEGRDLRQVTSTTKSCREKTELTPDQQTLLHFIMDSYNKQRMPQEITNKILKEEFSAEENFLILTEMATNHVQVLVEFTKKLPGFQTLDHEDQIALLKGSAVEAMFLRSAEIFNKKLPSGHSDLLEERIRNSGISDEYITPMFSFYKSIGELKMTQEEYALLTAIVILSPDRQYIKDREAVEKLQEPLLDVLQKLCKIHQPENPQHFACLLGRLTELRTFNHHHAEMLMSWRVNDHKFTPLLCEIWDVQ
Method in brief: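 Readout: reporter transcript levels by RT-PCR with fluorescent capillary electrophoresis, from HepG2 cells transiently transfected with multiplexed cis-regulated reporters and dosed 24 h. Gain- or loss-of-signal fitted versus DMSO negative control.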

Measured: AC50

FC(F)(F)N1C(F)(F)C(F)(F)OC(F)(F)C1(F)F
not listed: [10]
inactive: all other assays above

Cc1cc(C(C)(C)C)c(O)c(C(C)(C)C)c1
inactive: [1] | [2] | [3] | [5] | [6] | [7] | [8] | [9] | [10]
active: [3] 97.1 µM | [5] 33.4 µM | [9] 97.4 µM | [10] 60 µM

FC1(F)C=CC(F)(F)C1(F)F
inactive: all assays above

CCCCCCCCCCCC[N+](C)(C)Cc1ccccc1
inactive: [1] | [2] | [3] | [5] | [7] | [8] | [9]
active: [2] 17.3 µM | [5] 11.1 µM | [9] 16.7 µM

CCOC(C)=O
active: [8] 100 µM
inactive: [1] | [2] | [3] | [4] | [5] | [6] | [7] | [8] | [9]

CCCCN(C)C
inactive: all assays above

O=C1Cc2ccccc2N1c1c(Cl)cccc1Cl
active: [4] 6.29 µM
not listed: [10]
inactive: all other assays above

O=S(=O)(c1ccc(OCc2ccccc2)cc1)c1ccccc1O
inactive: [1] | [3] | [4] | [6]
active: [2] 33.4 µM | [5] 33.4 µM | [7] 50.8 µM | [8] 55.4 µM | [9] 51.1 µM

CN(Cc1cnc2nc(N)nc(N)c2n1)c1ccc(C(=O)N[C@@H](CCC(=O)O)C(=O)O)cc1
not listed: [10]
inactive: all other assays above

COc1ccc(C#N)cc1
inactive: all assays above

CCC(C)c1nccnc1OC (stereo unspecified)
not listed: [10]
inactive: all other assays above

Cc1cc(=O)oc2cc(O)ccc12
active: [4] 41.8 µM and 58.5 µM
not listed: [10]
inactive: all other assays above

CC(C)(O)C(=O)c1ccccc1
not listed: [10]
inactive: all other assays above

COc1cc([N+](=O)[O-])ccc1N
inactive: all assays above

NNc1nc(-c2ccc([N+](=O)[O-])cc2)cs1
inactive: all assays above

FCOC(C(F)(F)F)C(F)(F)F
inactive: all assays above

CC[N+](CC)(CC)Cc1ccccc1
inactive: all assays above

Cc1ccccc1C(OCCN(C)C)c1ccccc1 (stereo unspecified)
inactive: all assays above

CC1=CC(=O)c2ccccc2C1=O
inactive: all assays above

CCOC(=O)CN[C@@H](C(=O)N1CC[C@H]1C(=O)NCc1ccc(/C(N)=N/O)cc1)C1CCCCC1
inactive: all assays above

OCC(F)(F)C(F)(F)C(F)(F)C(F)(F)C(F)(F)C(F)(F)C(F)(F)C(F)(F)C(F)(F)C(F)(F)C(F)(F)F
active: [4] 72.3 µM
inactive: all other assays above

Oc1c(Cl)ccc(Cl)c1Cl
inactive: all assays above

COC1=CC(=O)C[C@@H](C)[C@]12Oc1c(Cl)c(OC)cc(OC)c1C2=O
inactive: all assays above

Reference: PubChem BioAssay (EPA / NIEHS)
